The record followed here is PubChem BioAssay (NCI).

Compounds without any hit were thinned out: in the full panel of roughly 83,000, 20% have a hit.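 Results are percent growth after 48 hours of single-concentration exposure. 100 means growth as in untreated cells, lower positive values show inhibition; negative values down to -100 show cell death.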 Activity calls are given as the source filed them. How the source made its calls: active means growth percent below 10; inactive means the rest.

This assay concerns MCF7 breast. The experiment in a line: NCI-60 one-dose screen, 48 h (100 = growth as untreated, 0 = no growth, -100 = all killed). The conditions noted are these: 10 µM unless noted.
Take `CSc1nc(NCCO)c(C#N)c(-c2cccc(N)c2)n1`: the growth was 94.7% (inactive). `COc1cccc(/C=C2/C(=O)N(Cc3ccco3)SC2=S)c1OC`: the growth was 47.3% (inactive).

Consider `COc1ccc2nc3cc(Cl)ccc3c(N3CCN(c4nccc(Nc5ccc(Cl)cc5)n4)CC3)c2c1`, for which the growth was 41.6% (inactive). Turning to `NCc1cn2cc(Cl)sc2n1`, the growth was 95% (inactive).

`COc1ccc(/C=C/C(=O)c2ccc(NC(=O)c3cc4cc5ccccc5nc4s3)cc2)cc1OC`: the growth was 80.3% (inactive). Regarding `CC(=O)N1CC(Nc2ccc(OC(F)(F)F)cc2)=CC1=O`, the growth was 11.8% (inactive). Consider `COc1ccc(/C=N\NC(=O)CN2CCN(c3cc4c(cc3F)c(=O)c(C(=O)N/N=C/c3ccc(OC)cc3)cn4C3CC3)CC2)cc1`, for which the growth was 73.2% (inactive). On to `CN(C)c1ccc(/C=C\C2=[N+](C)c3ccccc3C2(C)C)cc1`, for which the growth is 3.95% (active). As for `COc1nc2c(cc1S(=O)(=O)c1ccccc1)CCc1c-2cnn1-c1ccc(Cl)cc1`, the growth was 95.2% (inactive). Turning to `CC1=C(NCCN2CCCC2)C(=O)c2c(OCc3ccc(F)c(Cl)c3)cccc2C1=O`, the growth is 41.3% (inactive).

In the case of `CN1CCN(Cc2ccc(NC(=O)c3cncc(C#Cc4cnc(N)c5cccnc45)c3)cc2C(F)(F)F)CC1`, the growth was 26.8% (inactive). Consider `C/C(=C(/c1ccc(O)cc1)c1ccc(OCCN2CCCC2)cc1)c1ccccc1`, for which the growth is 22.2% (inactive). Then `c1ccc2sc(SCCCn3ccnc3)nc2c1`, with 88.1% (inactive). Turning to `COC(=O)C12C3C(=O)N(c4ccc(OC)cc4)C(=O)C3C(c3cn(-c4ccccc4)nc3C)N1[C@H](c1cn(-c3ccccc3)nc1C)[C@@H]1C(=O)N(c3ccc(OC)cc3)C(=O)[C@@H]12` (some centres undefined), the growth is 102% (inactive).
